# Results filed as inconclusive are left out. A call without a number means that no potency is given here. Values without a mark were called inactive. Calls of active or inactive are those of the source. The call rests on the fitted dose curve; in most records, active means well fitted inhibition curve with a large enough effect; inconclusive means small, poorly fitted or top-dose-only effect; inactive means no such curve, though single readings can be large or run the other way.
# Assays:
# [1] = test system: Zika virus NS2B-NS3 protease (unlinked complex); test: Primary screen GU Rhodamine qHTS for Zika virus inhibitors: Unlinked NS2B-NS3 protease assay (AID 1347159); details: Recombinant ZIKV NS2B-NS3 protease, Rhodamine110 substrate fluorescence; series mostly up to 107 µM; further: nearly all actives have a fitted effect of over 60% in size
# Procedure, shortened: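 Noncovalent NS2B hydrophilic domain–NS3 protease domain complex (25 nM) preincubated 15 min at room temperature with compounds (up to 114 microM) in 10 mM Tris-HCl pH 8.0, 0.01% Tween 20; 1.5 microM Rhodamine110 substrate added, fluorescence change over 15 min fitted to Hill equation.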
# [2] = test system: Zika virus NS2B-NS3 protease (linked construct); test: Primary screen NINDS Rhodamine qHTS for Zika virus inhibitors (AID 1347160); details: purified NS2B-NS3 protease, Rhodamine110 substrate fluorescence; series mostly up to 57.1 µM; further: nearly all actives have a fitted effect of over 55% in size
# Procedure, shortened: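 Purified linked NS2B-NS3 protease (NS2B hydrophilic domain joined to NS3 protease by flexible linker), 25 nM in 10 mM Tris-HCl pH 8.0, 0.01% Tween 20. Compounds titrated, 15 min preincubation at room temperature; 1.5 microM Rhodamine110 substrate, FITC fluorescence change over 15 min.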
SMILES,"activity change, negative = inhibition [1]","activity change, negative = inhibition [2]",Potency [1],Potency [2]
CCC(C)(OC(C)=O)C(=O)O[C@H]1[C@H](OC(C)=O)[C@]2(CO)[C@H](O)[C@H](O)[C@]3(C)C(=CCC4[C@@]5(C)CC[C@H](O[C@@H]6O[C@H](C(=O)O)[C@@H](O)[C@H](O[C@@H]7OC[C@H](O)[C@H](O[C@@H]8OC[C@H](O)[C@H](O)[C@H]8O)[C@H]7O)[C@H]6O[C@@H]6O[C@H](CO)[C@@H](O)[C@H](O)[C@H]6O)C(C)(C)C5CC[C@]43C)[C@@H]2CC1(C)C (stereo partly specified),-1.56% [at 19.1 µM],-4.88% [at 10.7 µM],–,–
COc1ccc(N(C(=O)Nc2c(C)cccc2C)c2cc(Nc3ccc(N4CCN(C)CC4)cc3)ncn2)c(OC)c1,–,–,inactive,inactive
N#CSc1cc(SC#N)c(N)nc1N,–,–,inactive,inactive
CC(C)(C)Oc1ccc(OCC2Cc3ccccc3CN2C(=O)c2cccc3ccccc23)cc1 (stereo unspecified),–,–,inactive,inactive
C=C1CC[C@@H](O)[C@]2(C)CC[C@H]3C(=C)C(=O)O[C@@H]3[C@@H]12,–,–,inactive,inactive
COc1ccc(S(=O)(=O)n2cnc3cc(C)c(C)cc32)cc1,–,–,inactive,inactive
C[C@H]1[C@H](/C=C/c2ccc(-c3ccccc3C#N)cn2)[C@@H]2[C@@H](C)OC(=O)[C@@H]2C[C@@H]1C,–,–,inactive,inactive
CC(=O)O[C@H]1CC(C)(C)CC2[C@]13CO[C@@]21CCC2[C@@]4(C)CC[C@H](O[C@@H]5OC[C@H](O[C@@H]6O[C@H](CO)[C@@H](O)[C@H](O)[C@H]6O[C@@H]6OC[C@@H](O)[C@H](O)[C@H]6O)[C@H](O)[C@H]5O[C@@H]5O[C@H](CO)[C@@H](O)[C@H](O)[C@H]5O)[C@@](C)(CO)C4CC[C@@]2(C)[C@]1(C)C[C@H]3O (stereo partly specified),–,–,inactive,inactive
Cc1nc(C(=O)N2CCC[C@H]2Cc2nnc(-c3ccccc3)o2)c(-c2ccccc2F)s1,–,–,inactive,inactive
CCC(C)c1ccc(NC(=O)Cn2cnc3c2c(=O)n(C)c(=O)n3C)cc1 (stereo unspecified),–,–,inactive,inactive
COc1cccc(NCCC2(c3ccccc3)CC(C)(C)OC(C)(C)C2)c1,–,–,inactive,inactive
C=C(C)C1=C[C@@]2(C)C(=CC1=O)CC[C@@H](O)[C@@H]2C,–,–,inactive,inactive
CC1(C)CC[C@]23CO[C@@]4(CCC5[C@@]6(C)CC[C@H](O[C@@H]7OC[C@H](O[C@@H]8O[C@H](CO)[C@@H](O)[C@H](O)[C@H]8O[C@@H]8OC[C@@H](O)[C@H](O)[C@H]8O)[C@H](O)[C@H]7O[C@@H]7O[C@H](CO)[C@@H](O)[C@H](O)[C@H]7O)[C@@](C)(CO)C6CC[C@@]5(C)[C@]4(C)C[C@H]2O)[C@@H]3C1 (stereo partly specified),–,–,inactive,inactive
COc1ccc([C@H]2Cc3cccc(O)c3C(=O)O2)cc1OC,–,–,inactive,inactive
C=C1C(=O)OC2C3=C(C)C(=O)CC3C(C)CC(O)C12 (stereo unspecified),–,–,inactive,inactive
CC(=O)O[C@H]1CC(C)(C)CC2[C@]13CO[C@@]21CCC2[C@@]4(C)CC[C@H](O[C@@H]5OC[C@H](O[C@@H]6O[C@H](CO)[C@@H](O)[C@H](O)[C@H]6O[C@@H]6OC[C@@H](O[C@@H]7O[C@H](CO)[C@@H](O)[C@H](O)[C@H]7O)[C@H](O)[C@H]6O)[C@H](O)[C@H]5O[C@@H]5O[C@H](CO)[C@@H](O)[C@H](O)[C@H]5O)[C@@](C)(CO)C4CC[C@@]2(C)[C@]1(C)C[C@H]3O (stereo partly specified),0.509% [at 19.1 µM],-9.67% [at 10.7 µM],–,–
O=c1[nH]cnc2c([C@@H]3N[C@H](CO)[C@@H](O)[C@H]3O)c[nH]c12,–,–,inactive,inactive
CC(=O)O[C@@H]1[C@@H](O)[C@H](O[C@@H]2[C@@H](O)[C@@H](O)[C@H](O[C@H]3[C@H](O[C@H]4[C@H](O[C@H]5CC[C@@]6(C)C(CC[C@]7(C)C6CC=C6[C@@H]8CC(C)(C)CC[C@]8(C(=O)O)CC[C@]67C)[C@]5(C)CO)O[C@H](CO)[C@@H](O)[C@@H]4O)OC[C@@H](O)[C@@H]3O)O[C@H]2C)OC[C@H]1O (stereo partly specified),–,–,inactive,inactive
N#CC(CCCN1CCN(/N=C/c2cccnc2)CC1)(c1ccccc1)c1ccccc1,–,–,inactive,inactive
COc1cc(C(C)=O)c(OC)c2c1OC(C)(C)C=C2,–,–,inactive,inactive
Nc1nc(Cl)nc2c1ncn2C1OC(CO)C(O)C1F (stereo unspecified),–,–,inactive,inactive
CC(=O)N1CCN(CCOc2ccc(C3CCN(C4=Nn5c(nnc5C(F)(F)F)CC4)CC3)cc2)CC1,–,–,inactive,inactive
CN(c1ccc(NC(=O)Nc2ccccc2)cc1)S(=O)(=O)c1cnn(-c2ccc(F)cc2)c1,–,–,inactive,inactive
COc1ccccc1N1CCN(c2ncnc3n[nH]c(Br)c23)CC1,–,–,inactive,inactive

SMILES,"activity change, negative = inhibition [1]","activity change, negative = inhibition [2]",Potency [1],Potency [2]
COC(C)(C)CCn1nc(Nc2c(C)cccc2C)c2cnc(Nc3ccc(OCCN4CCCC4)c(F)c3)nc21,–,–,inactive,inactive
CCn1c(=O)n([C@H]2CCCN(c3nccc(-c4cc5ccccc5o4)n3)C2)c2ccccc21,–,–,inactive,inactive
O=C(Nc1ccc(N(Cc2ccsc2)C(=O)Cn2nnc3ccccc32)cc1)C1CC1,–,–,inactive,inactive
CCCc1ccc(OCC(=O)N(Cc2nc(-c3cccnc3)no2)C(C)C)cc1,–,–,inactive,inactive
COc1cc2nc(C3CC3)nc(N3CCN(c4ccccc4OC)CC3)c2cc1OC,–,–,inactive,inactive
CC1=C(C(=O)Nc2cc(Cl)ccc2Cl)C(c2ccco2)C2=C(CCCC2=O)N1 (stereo unspecified),–,–,inactive,inactive
CC(C)=CCC/C(C)=C/COCC1OC(n2ccc(=O)[nH]c2=O)C(O)C1O (stereo unspecified),–,–,inactive,inactive
COc1ccc2cc3c(NC(=O)c4ccco4)nn(C)c3nc2c1,–,–,inactive,inactive
CCCC1(CCC)CCC2(CCN(CCCN(CC)CC)C2)CC1,–,–,inactive,inactive
O=C(Cc1c(F)cccc1F)Nc1cc(OCc2ccc(Cl)cc2)ccn1,–,–,inactive,inactive
COc1ccc(CCN(C)CCCOc2nsc(-c3ccccc3)n2)cc1OC,–,–,inactive,inactive
Cc1cc(-c2nc(-c3ccc(OC(F)(F)F)cc3)no2)nn1Cc1ccnc(N2CCN(C3CC3)CC2)c1,–,–,inactive,inactive
CC(C)S(=O)(=O)c1ccc2nccc(Nc3ccc4scnc4c3)c2c1,–,–,inactive,inactive
C=C(C)C1CC(O)C(C)C12CC(O)C1(C)OC1C2O (stereo unspecified),–,–,inactive,inactive
C=CC(=O)N1CC(N2CCN(C(=O)CNc3cc(C4CC4)c(Cl)cc3O)CC2)C1,–,–,inactive,inactive
CCN(Cc1cc(Nc2nc(C)cn3c(-c4cn[nH]c4)cnc23)sn1)C(C)(C)CO,–,–,inactive,inactive
CCC(C)C(=O)O[C@H]1[C@@H](OC(=O)c2ccoc2)C[C@](C)(O)[C@]23OC(C)(C)[C@H](C[C@H](OC(=O)c4ccoc4)[C@]12COC(C)=O)[C@H]3OC(C)=O (stereo partly specified),–,–,inactive,inactive
O=C(Nc1ccc(CN2CCOCC2)cc1)c1ccc(-c2cccc(Cl)c2)o1,–,–,inactive,inactive
C=C(C)C(=O)O[C@H]1[C@H]2C(=C)C(=O)O[C@@H]2/C=C(\CO)CC/C=C(/C=O)[C@@H]1O,–,–,inactive,inactive
C=C1C(=O)O[C@@H]2[C@H]3C(C)=CC(=O)C3=C(C)[C@@H](OC(=O)/C(C)=C\C)[C@H](O)[C@@H]12,–,–,inactive,inactive
O=C(N[C@@H]1CCCc2c1cnn2-c1ccc(F)cc1F)c1ccccn1,–,–,inactive,inactive
C=CC(=O)Nc1cccc(Nc2nc(Nc3ccc(OCCOC)cc3)ncc2F)c1,–,–,inactive,inactive
C=C(C)C(=O)OC1CC2(C)OC(=CC2=O)C(=C)CC2OC(=O)C(=C)C12 (stereo unspecified),–,–,inactive,inactive
CCC1C(=O)N(C)c2cnc(Nc3ccc(C(=O)NC4CCN(C)CC4)cc3OC)nc2N1C1CCCC1 (stereo unspecified),–,–,inactive,inactive

# Reference: PubChem BioAssay (NCATS)
